Screening results (PubChem)
Peg3 promoter: Peg3 promoter-driven luciferase inhibitors, primary screen, cell-based, HeLa, luciferase luminescence; 360,000 tested, 1.7% active; HeLa PEG-Prom luciferase reporter, overnight; inhibition, % at 20 µM;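 active means inhibition of at least 50% at 20 µM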
TRPM1 prom inh: inhibitors of MITF-dependent TRPM1 promoter reporter, primary screen, cell-based, SK-MEL-5, single point, luciferase; inhibition, % at 12.5 µM; 330,000 tested, 0.83% active; SK-MEL-5 TRPM1 promoter luciferase, 24 h;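 active means mean inhibition across replicates of 60% or more, whatever share of single replicates reaches that level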
CF NFkB inh: inhibitors of PAF-induced NF-kB signaling, primary screen, cell-based, GFP fluorescence, uHTS; KKLEB NF-kB-GFP reporter, GFP fluorescence overnight; inhibition, % at 5 µM; 360,000 tested, 0.86% active;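 active means at least 50% inhibition at 5 µM, scaled per plate between neutral and stimulator controls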;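 further: PAF is a Pseudomonas aeruginosa culture filtrate used as stimulus; plate controls were PAF-stimulated DMSO wells for no effect and unstimulated DMSO wells for full effect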
KKLEB tox: cytotoxicity in KKLEB CF airway cells, primary screen, cytotoxicity control for CF NF-kB inhibitor project, cell-based, uHTS, fluorescence assay plates; activity change (cytotoxicity), % at 5 µM; KKLEB CF airway cells viability, ATPlite luminescence, overnight; hits give low values; cells stimulated with P. aeruginosa culture filtrate; AID 602141, 2011; 360,000 tested, 0.36% active;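 active means corrected activity change at or below -50% at 5 µM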
Shn3 3UTR inh: reduction of Shn3 3'UTR firefly luciferase signal, primary screen, Schnurri-3 inhibitor project, cell-based, Clone20 osteoblasts, set 2 | Clone20 osteoblast Shn3 3'UTR firefly luciferase, 24 h | inhibition, % at 12.5 µM | 360,000 tested, 0.52% active | AID 588674, 2011;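 active means mean inhibition of at least 75% with every replicate also reaching 75%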;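 further: 0% = median of neutral control wells and 100% = pilot-screen positive control compound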
HIF-2a block: HIF-2a reporter inhibitors, primary screen, luminescence, 786-0 RCC cells; 786-0 RCC cells HIF-2a reporter, luciferase luminescence, overnight; inhibition, % at 18.8 µM; 360,000 tested, 0.72% active;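 active means inhibition of the luminescence signal of 40% or more relative to plate controls, in a single-dose primary screen at 18.75 µM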
Numbers without * were called inactive. This is a sample that favours compounds with a hit; in the whole collection about 2.8% have one here.

Results for Cc1c(CN2CCN(CC(C)C)C(CCO)C2)[nH]c2ccc(Cl)cc12 (stereo not given) ?
Peg3 promoter: 10; TRPM1 prom inh: 3; CF NFkB inh: 19; KKLEB tox: 2; Shn3 3UTR inh: -40; HIF-2a block: 10

What do the screens show for `COc1ccc(OC)c(Nc2nc(NCCO)c3ccccc3n2)c1`?
Peg3 promoter: 14; TRPM1 prom inh: -8; CF NFkB inh: -47; KKLEB tox: 4; Shn3 3UTR inh: -16; HIF-2a block: 8

Results for C[C@H]1C[C@H]2[C@@H]3CCC4=CC(=O)C=C[C@]4(C)[C@@]3(Cl)[C@@H](O)C[C@]2(C)[C@@]1(O)C(=O)CO ?
Peg3 promoter: -13; TRPM1 prom inh: -24; CF NFkB inh: 64*; KKLEB tox: -24; Shn3 3UTR inh: -9; HIF-2a block: 25

How did CC(C)(C)OC(=O)NCCCCCNC(=O)c1nc[nH]c1C(=O)NCc1ccc(CNC(=O)OC(C)(C)C)cc1 do in these assays?
Peg3 promoter: 80*; TRPM1 prom inh: 36; CF NFkB inh: 15; KKLEB tox: -1; Shn3 3UTR inh: 89*; HIF-2a block: 14

What do the screens show for `CCC(C)Sc1nc2c(c(=O)[nH]1)C(c1cccs1)C1=C(CCCC1=O)N2` (stereo not given)?
Peg3 promoter: 55*; CF NFkB inh: 21; KKLEB tox: 0; Shn3 3UTR inh: -3; HIF-2a block: 24

Results for CC(C)COc1ccc(-c2nnc(-c3ccncc3)o2)cc1 ?
Peg3 promoter: -262; TRPM1 prom inh: -52; CF NFkB inh: -21; KKLEB tox: 7; Shn3 3UTR inh: -27; HIF-2a block: -205

How did CCCCCCc1cc2cc(-c3nnc(-c4ccccc4O)o3)c(=O)oc2cc1O do in these assays?
Peg3 promoter: 36; TRPM1 prom inh: 46; CF NFkB inh: -34; KKLEB tox: -66*; Shn3 3UTR inh: 9; HIF-2a block: -4

Results for CC(=O)OCC(=O)[C@@]1(O)CC[C@H]2[C@@H]3CCC4=CC(=O)C=C[C@]4(C)[C@@]3(Cl)[C@@H](Cl)C[C@@]21C ?
Peg3 promoter: -2; TRPM1 prom inh: -4; CF NFkB inh: 65*; KKLEB tox: 26; Shn3 3UTR inh: 5; HIF-2a block: 25

What do the screens show for `CCOC(=O)C1=CC[C@@H](c2cc3cc(OC)ccc3n2C)N(S(=O)(=O)c2ccc(C)cc2)[C@H]1C(=O)OCC`?
Peg3 promoter: 5; TRPM1 prom inh: 8; CF NFkB inh: 19; KKLEB tox: -3; Shn3 3UTR inh: 4; HIF-2a block: 14

How did CN1CCN(Cc2c(C(=O)N/N=C/c3cccc(Br)c3)nnn2-c2nonc2N)CC1 do in these assays?
Peg3 promoter: 41; TRPM1 prom inh: 77*; CF NFkB inh: -28; KKLEB tox: -10; Shn3 3UTR inh: -1; HIF-2a block: 8

What do the screens show for `Cn1c(Cl)nc2ccccc21`?
Peg3 promoter: 5; TRPM1 prom inh: 7; CF NFkB inh: -6; KKLEB tox: 6; Shn3 3UTR inh: -3; HIF-2a block: -9

How did CC1CCN(Cc2c(C(=O)N/N=C/c3ccc(C(C)C)cc3)nnn2-c2nonc2N)CC1 do in these assays?
Peg3 promoter: 65*; TRPM1 prom inh: -12; CF NFkB inh: -8; KKLEB tox: 0; Shn3 3UTR inh: 14; HIF-2a block: -5

What do the screens show for `COc1cc(NS(=O)(=O)c2ccc3c(c2)C(C)(C)C(=O)N3C)cc(OC)c1`?
Peg3 promoter: -1; TRPM1 prom inh: 1; CF NFkB inh: 2; KKLEB tox: 12; Shn3 3UTR inh: 12; HIF-2a block: -10

Results for CC(=O)NC(C)c1ccc(C(=O)CSc2nnc(C3CC3)n2C2CC2)cc1 (stereo not given) ?
Peg3 promoter: -9; TRPM1 prom inh: 1; CF NFkB inh: 5; KKLEB tox: -7; Shn3 3UTR inh: -30; HIF-2a block: 16

Results for CCN1CCN(C(c2cccnc2)c2c(NC(=O)c3ccco3)sc(C)c2C)CC1 (stereo not given) ?
Peg3 promoter: 55*; TRPM1 prom inh: 22; CF NFkB inh: -14; KKLEB tox: -3; Shn3 3UTR inh: -11; HIF-2a block: -81

What do the screens show for `N#CCSc1nc2cc(C(=O)N3CCC(C(N)=O)CC3)ccc2c2nc3ccccc3n12`?
Peg3 promoter: 11; TRPM1 prom inh: 17; CF NFkB inh: 68*; KKLEB tox: -26; Shn3 3UTR inh: 9; HIF-2a block: -6
